# Results published in PubChem BioAssay (NCI).
# Compounds without any hit were thinned out: in the full panel of roughly 83,000, 20% have a hit.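 96-well plates, one dose, 48 hours. Percent growth reported; active if below 10.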 Unmarked numbers belong to inactive results. Active and inactive are the calls of the source.
# Legend:
# Assay in all cases: NCI-60 one-dose screen, 48 h (100 = growth as untreated, 0 = no growth, -100 = all killed)
# Conditions in all cases: 10 µM
# NCI-H23 lung = test system: NCI-H23 lung
# NCI-H226 lung = test system: NCI-H226 lung
# NCI-H460 lung = test system: NCI-H460 lung
# HOP-92 NSCLC = test system: HOP-92 NSCLC
# NCI-H522 lung = test system: NCI-H522 lung
# A549/ATCC NSCLC = test system: A549/ATCC NSCLC
# 786-0 renal = test system: 786-0 renal
# COLO 205 colon = test system: COLO 205 colon
# DU-145 prostate = test system: DU-145 prostate
# K-562 leukemia = test system: K-562 leukemia
# MDA-MB-231 breast = test system: MDA-MB-231 breast
# RXF 393 renal = test system: RXF 393 renal
# SF-268 CNS = test system: SF-268 CNS
# SF-295 CNS = test system: SF-295 CNS
# SF-539 CNS = test system: SF-539 CNS
# UACC-257 melanoma = test system: UACC-257 melanoma
# M14 melanoma = test system: M14 melanoma
# MALME-3M melanoma = test system: MALME-3M melanoma
SMILES,growth (NCI-H23 lung),growth (NCI-H226 lung),growth (NCI-H460 lung),growth (HOP-92 NSCLC),growth (NCI-H522 lung),growth (A549/ATCC NSCLC),growth (786-0 renal),growth (COLO 205 colon),growth (DU-145 prostate),growth (K-562 leukemia),growth (MDA-MB-231 breast),growth (RXF 393 renal),growth (SF-268 CNS),growth (SF-295 CNS),growth (SF-539 CNS),growth (UACC-257 melanoma),growth (M14 melanoma),growth (MALME-3M melanoma)
COc1ccc(-c2nn(-c3cccc(Cl)c3)cc2-c2c(C#N)c(=O)n3[nH]c(-c4ccccc4)nc3c2C#N)cc1,81.1%,88%,105%,93.3%,72.4%,98.9%,89.4%,123%,102%,78.3%,87.1%,95.9%,101%,58.8%,100%,110%,109%,–
C(=N\Nc1ncnc2sc3c(c12)CCNC3)/c1cccc2ccccc12,98.9%,97.1%,62.8%,93.4%,97%,67.6%,59.5%,63.5%,100%,2.84% (active),66%,85%,97.5%,104%,85.8%,104%,95%,92.6%
COc1ccc(C(=O)c2ccccc2CN2C(=O)c3ccccc3C2=O)cc1,91.7%,102%,105%,86.7%,95.3%,98.9%,101%,118%,110%,96.5%,109%,107%,102%,100%,108%,104%,104%,98.6%
COc1ccc(-c2nn(-c3cccc(Cl)c3)cc2C=C(C#N)C#N)cc1,-45.2% (active),25.4%,1.56% (active),11%,-12.1% (active),19.1%,-8.39% (active),–,3.57% (active),-13.2% (active),-40.3% (active),-5.72% (active),13.3%,–,2.34% (active),38.5%,-18% (active),17.7%
COc1cc(/C=C2\CCCC3=C2NC(N)=NC3c2cc(OC)c(OC)c(OC)c2)cc(OC)c1OC (stereo unspecified),11.6%,-61% (active),-42.6% (active),-1% (active),-38% (active),-28.4% (active),-20.1% (active),-0.149% (active),-9.85% (active),6.43% (active),28.9%,-88% (active),15.1%,-35.3% (active),25.9%,-31.1% (active),-36.1% (active),-42.5% (active)
CC[C@@H](C(=O)[C@H](C)[C@H](O)[C@@H](C)[C@H]1O[C@H]([C@@H](CC)C(=O)O)CC[C@H]1C)C1O[C@]2(C=C[C@@H](O)[C@]3(CC[C@@](C)([C@H]4CC[C@](O)(CC)[C@H](C)O4)O3)O2)[C@H](C)C[C@@H]1C (stereo partly specified),13.4%,21.4%,11.4%,24%,-4.35% (active),20.8%,27.1%,8.73% (active),51.3%,6.72% (active),17.3%,-8.61% (active),38%,-12.6% (active),2.48% (active),35.3%,-38.8% (active),-83.6% (active)
Cc1ccc(/C=C2/C(=O)N(C)c3ccc(S(=O)(=O)Nc4ccc(C(C)(C)C)cc4)cc32)s1,67%,63.9%,98%,79.2%,75.5%,68.5%,67.4%,86.5%,87.3%,79.8%,35.2%,41.8%,67.4%,88%,23%,85.7%,83.1%,57.6%
Cc1ccc(C2=NN(c3ccc(S(C)(=O)=O)cc3)C(=O)CC2)cc1,-19.6% (active),77.6%,12.8%,60.9%,-28.5% (active),36.6%,38.3%,4.23% (active),6.77% (active),11.7%,47.8%,15.4%,55.2%,–,-7.93% (active),50.7%,10.2%,45.5%
COc1ccc(-c2nn(-c3cccc(Cl)c3)cc2-c2c(C#N)c(N)n(N)c(=O)c2C#N)cc1,66.9%,66.5%,72.2%,53.8%,-46% (active),66.2%,84.2%,85.3%,90.5%,–,75.3%,65.3%,60.2%,–,72.8%,90.3%,73.5%,–
COc1ccc(-c2nn(-c3cccc(Cl)c3)cc2-c2c(C#N)c(=O)n3[nH]c(-c4ccc(C)cc4)nc3c2C#N)cc1,75.3%,57.5%,39.3%,59.2%,20.5%,50.5%,3.78% (active),15.9%,28.4%,4.62% (active),-2.7% (active),28.2%,35.8%,23.6%,34.8%,96.9%,-10.9% (active),21.4%
Cc1cn(-c2cccc(NC(=O)c3ccc(C)c(Nc4nccc(-c5cccnc5)n4)c3)c2)cn1,32.2%,-43% (active),-13% (active),-13% (active),-17.7% (active),10.7%,-52.2% (active),11%,13.3%,-22.5% (active),-48.5% (active),-49.5% (active),15.8%,–,-33.3% (active),29.1%,22.6%,42%
CC1OC2CC(=O)OC2C2=C1C(=O)c1c(O)c3c(c(O)c1C2=O)C1CC(O)C3(O)C(C)O1 (stereo unspecified),-34.2% (active),-69% (active),2.35% (active),-13% (active),-66.4% (active),2.66% (active),-12.3% (active),-73.5% (active),-94.9% (active),6.27% (active),-16.3% (active),-91.1% (active),1.92% (active),3.26% (active),-84.2% (active),-58.4% (active),-76.7% (active),–
COc1ccc(-c2nn(-c3cccc(Cl)c3)cc2-c2cc(-c3cccs3)[nH]c(=S)n2)cc1,15.7%,58.9%,43.8%,94%,46.5%,39.7%,38.4%,52.4%,74.6%,28.3%,83.3%,56.7%,61.6%,8.31% (active),69.3%,88.6%,33.6%,31.1%
N#CC1=CC2CN(Cc3ccccc3)C1C1C(=O)N(c3ccccc3)C(=O)C21 (stereo unspecified),88%,97.7%,101%,108%,106%,95.5%,102%,98.2%,105%,92.4%,106%,103%,107%,98.7%,98.5%,97.5%,86.4%,111%
COc1cccc(CNc2cccc3cn[nH]c23)c1O,94.9%,87.6%,111%,72.3%,86.3%,90.6%,105%,110%,100%,126%,72.8%,113%,106%,108%,94.7%,99%,98.7%,88.3%
O=C1NC(=O)c2c(CCCSc3nc4ccccc4c(=O)n3CCc3ccccc3)cccc21,76.7%,82.9%,83.8%,94.5%,89.3%,89.4%,78.6%,118%,111%,89.7%,65.8%,92.8%,91.2%,44.9%,65.7%,105%,98.1%,–
CCOC(=O)c1cc(C(=O)c2cc(OC)c(OC)c(OC)c2)n2nc(C)ccc12,39.2%,79.5%,9.56% (active),50.1%,3.82% (active),26.8%,54.4%,-39.4% (active),21.1%,9.56% (active),45.8%,33.6%,56.2%,41%,15%,55.5%,21%,77.9%
